The values that follow come from PubChem BioAssay (EPA / NIEHS).

Records with an inconclusive call do not appear. Calls of active or inactive are those of the source. Rule for the calls, unless noted: active = hit-call score of the fitted dose curve at least 0.9, where 1 is the maximum; inactive = score below 0.9.

Experiment [1] addresses Glucocorticoid receptor (Homo sapiens) (UniProt P04150). As to the kind of experiment: ATG_GR_TRANS: Attagene TRANS-FACTORIAL HepG2 Assay for human Glucocorticoid Receptor (GR) (AID 2282978; active = hit-call score of the fitted dose curve at least 0.9, where 1 is the maximum;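 note: activators score as hits since higher reporter transcript over DMSO is fitted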). Conditions: HepG2 Attagene TRANS GR reporter, mRNA transcription. The method, boiled down:
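HepG2 cells transiently transfected with multiplexed reporter units in which chimeric NR-GAL4 proteins drive GAL4-UAS reporters; 24 h compound exposure. Reporter mRNA measured by RT-PCR, 6-FAM labelling, HpaI digestion and capillary electrophoresis; gain-of-signal fitted versus DMSO.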

In experiment [2] the target is Bile acid receptor (Homo sapiens) (UniProt Q96RI1). Put plainly: ATG_FXR_TRANS: Attagene TRANS-FACTORIAL HepG2 Assay for Farnesoid X Receptor (FXR) (AID 2282979; active = hit-call score of the fitted dose curve at least 0.9, where 1 is the maximum;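 note: hits raise reporter mRNA above DMSO so AC50 marks FXR activation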). Conditions: HepG2 Attagene TRANS FXR-GAL4 reporter transcription. The essentials:
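Chimeric FXR-GAL4 activity in transiently transfected human HepG2 liver cells is scored as induction of reporter mRNA after 24 h of dosing. Detection uses RT-PCR with fluorescent labelling and capillary electrophoresis, with DMSO serving as baseline.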

Experiment [3] concerns the target Hepatocyte nuclear factor 4-alpha (Homo sapiens) (UniProt P41235). As to the kind of experiment: ATG_HNF4a_TRANS: Attagene TRANS-FACTORIAL HepG2 Assay for human Hepatocyte Nuclear Factor 4 alpha (HNF4a) (AID 2282982; active = hit-call score of the fitted dose curve at least 0.9, where 1 is the maximum). Conditions: HepG2 HNF4a transactivation reporter, mRNA readout. The essentials: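 Gain-of-signal mRNA induction, relative to DMSO vehicle, was read after 24 h compound treatment of HepG2 cells bearing transfected GAL4-UAS reporters. Detection used RT-PCR, 6-FAM primer extension and capillary electrophoresis.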

Experiment [4] can be described thus: ATG_M_32_TRANS: Attagene TRANS-FACTORIAL HepG2 Assay for M32 Transcription Factor (Internal Marker) (AID 2282984; active = hit-call score of the fitted dose curve at least 0.9, where 1 is the maximum;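 note: transcript level of a background control reporter unit measured by RT-PCR and capillary electrophoresis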). Conditions: HepG2 Attagene TRANS M32 internal marker reporter. The method, boiled down:
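Capillary electrophoresis of 6-FAM-labelled reporter fragments gives the signal; data fitted for gain over DMSO negative control. Source: HepG2 cells bearing transient multiple reporter transcription units, 24 h exposure.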

Experiment [5] has as its target Transcriptional activator Myb (Homo sapiens) (UniProt P10242). As to the kind of experiment: ATG_Myb_CIS: Attagene CIS-FACTORIAL HepG2 Assay for human Myeloblastosis (Myb) Proto-Oncogene Transcription Factor (AID 2282986). Particulars: HepG2 Attagene CIS-FACTORIAL Myb reporter transcription; actives raise or lower the signal. The essentials: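 HepG2 cells were transiently transfected with cis-regulated multiple reporter transcription units reflecting endogenous Myb activity, then exposed to compound for 24 hours. Reporter mRNA was measured by RT-PCR with capillary electrophoresis; bidirectional fitting versus DMSO baseline.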

Experiment [6] addresses Nuclear respiratory factor 1 (Homo sapiens) (UniProt Q16656). Put plainly: ATG_NRF1_CIS: Attagene CIS-FACTORIAL HepG2 Assay for human Nuclear Respiratory Factor 1 (NRF1) Orphan Gene (AID 2282987). Particulars: HepG2 NRF1 cis-element reporter, Attagene multiplex; actives raise or lower the signal. The essentials: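 HepG2 cells transiently transfected with multiple reporter transcription units under cis-regulatory promoter control, so endogenous transcription-factor activity is read. After 24 h compound exposure, reporter mRNA quantified by RT-PCR, fluorescent labelling, HpaI digestion and capillary electrophoresis; bidirectional fitting versus DMSO.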

The nature of experiment [7]: ATG_NFI_CIS: Attagene CIS-FACTORIAL HepG2 Assay for human Nuclear Factor I (NFI) (AID 2282989). Conditions: HepG2 cis-regulatory reporter, NFI response element transcription; actives raise or lower the signal. The essentials: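 After transient transfection of HepG2 with cis-promoter reporter constructs and 24 h dosing, RNA is reverse-transcribed, amplified, 6-FAM end-labelled and HpaI-digested before capillary analysis. Bidirectional curve fitting against DMSO.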

Experiment [8] addresses Myc proto-oncogene protein (Homo sapiens) (UniProt P01106). Put plainly: ATG_Myc_CIS: Attagene CIS-FACTORIAL HepG2 Assay for human Myelocytomatosis (Myc) Proto-Oncogene Transcription Factor (AID 2282990). Particulars: HepG2, Attagene cis-reporter transcription factor activity; actives raise or lower the signal. The essentials:
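Transiently transfected HepG2 cells bearing cis-promoter reporter units for endogenous transcription factors; 24 h exposure. Reporter mRNA measured by RT-PCR, 6-FAM primer extension, HpaI cut and capillary electrophoresis; bidirectional fit relative to DMSO.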

A short description of experiment [9]: ATG_NF_kB_CIS: Attagene CIS-FACTORIAL HepG2 Assay for human Nuclear Factor Kappa B (NF-kB) (AID 2282991). Particulars: HepG2 Attagene cis-factorial NF-kB reporter mRNA; actives raise or lower the signal. The essentials:
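HepG2 cells transiently transfected with multiplexed cis-element reporter units measuring endogenous transcription factor activity; reporter mRNA read 24 h after dosing by RT-PCR, fluorescent labelling, HpaI digestion and capillary electrophoresis. Bidirectional fit against DMSO baseline.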

A short description of experiment [10]: ATG_Oct_MLP_CIS: Attagene CIS-FACTORIAL HepG2 Assay for human Octamer-Binding Transcription Factor (Oct) (AID 2282993). Conditions: HepG2 Attagene cis-factorial Oct reporter, mRNA; actives raise or lower the signal. The method, boiled down: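 Cells of the HepG2 line express promoter-controlled reporter sequences whose mRNA levels, after 24 h treatment, are measured by RT-PCR and capillary electrophoresis. Increases and decreases are scored relative to DMSO.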

Experiment [11] deals with Oxysterols receptor LXR-alpha (Homo sapiens) (UniProt Q13133). Put plainly: ATG_LXRa_TRANS: Attagene TRANS-FACTORIAL HepG2 Assay for human Liver X Receptor alpha (LXRa) (AID 2282980; active = hit-call score of the fitted dose curve at least 0.9, where 1 is the maximum). Conditions: HepG2 Attagene TRANS reporter, LXRa transactivation. The essentials: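 Transient HepG2 transfectants, 24 h dosing, RT-PCR/CE mRNA reporter quantitation; gain-of-signal vs DMSO.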

For experiment [12], the target named is Oxysterols receptor LXR-beta (Homo sapiens) (UniProt P55055). As to the kind of experiment: ATG_LXRb_TRANS: Attagene TRANS-FACTORIAL HepG2 Assay for human Liver X Receptor beta (LXRb) (AID 2282981; active = hit-call score of the fitted dose curve at least 0.9, where 1 is the maximum). Conditions: HepG2 Attagene TRANS GAL4-LXRb reporter, mRNA. The method, boiled down:
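Gain-of-signal mRNA reporter endpoint, DMSO as negative control. Transiently transfected HepG2 cells carrying the NR-Gal4 chimera and GAL4-UAS reporter units were treated 24 h; transcripts quantified by RT-PCR and capillary electrophoresis fluorescence.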

Experiment [13] addresses Nuclear receptor subfamily 4 group A member 2 (Homo sapiens) (UniProt P43354). As to the kind of experiment: ATG_NURR1_TRANS: Attagene TRANS-FACTORIAL HepG2 Assay for human Nuclear Receptor Related Protein 1 (NURR1) (AID 2282985; active = hit-call score of the fitted dose curve at least 0.9, where 1 is the maximum). Conditions: HepG2 Attagene TRANS reporter, mRNA readout. The method, boiled down: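 HepG2 / transient MRTU transfection / 24 h compound exposure / RT-PCR + CE fluorescence of reporter mRNA / gain-of-signal vs DMSO.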

Experiment [14] concerns the target Cellular tumor antigen p53 (Homo sapiens) (UniProt P04637). Put plainly: ATG_p53_CIS: Attagene CIS-FACTORIAL HepG2 Assay for human p53 Transcription Factor (AID 2282994). Particulars: HepG2 p53 cis-element reporter, Attagene mRNA; actives raise or lower the signal. The essentials:
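HepG2, transient MRTU transfection (cis promoter elements, endogenous TFs); 24 h dosing; RNA isolation, RT-PCR, 6-FAM primer extension, HpaI digest, CE fluorescence; bidirectional fit vs DMSO.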

Experiment [15] in a line: ATG_M_06_TRANS: Attagene TRANS-FACTORIAL HepG2 Assay for M06 Transcription Factor (Internal Marker) (AID 2282983; active = hit-call score of the fitted dose curve at least 0.9, where 1 is the maximum). Particulars: HepG2 Attagene TRANS M06 internal marker reporter. The method, boiled down: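 Measured by capillary electrophoresis of fluorescently labelled RT-PCR products, this endpoint reflects reporter mRNA in HepG2 cells harbouring exogenous NR-GAL4 reporter constructs after 24 h exposure, with DMSO as baseline.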

The nature of experiment [16]: ATG_NRF2_ARE_CIS: Attagene CIS-FACTORIAL HepG2 Assay for human Nuclear Factor Erythroid 2 Related Factor 2 (NFR2) response to Antioxidant Response Elements (ARE) (AID 2282992). Conditions: HepG2 Attagene ARE/NRF2 reporter, transcription factor activity; actives raise or lower the signal. The essentials: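 Transient MRTU transfection of HepG2; 24 h compound exposure; TriZol RNA, RT with oligo(dT), PCR, 6-FAM primer extension, HpaI cut, CE. Bidirectional fit vs DMSO.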

Experiment [17] addresses Estrogen-related receptor gamma (Homo sapiens) (UniProt P62508). Put plainly: ATG_ERRg_TRANS: Attagene TRANS-FACTORIAL HepG2 Assay for human Estrogen-Related Receptor gamma (ERRg) (AID 2282977; active = hit-call score of the fitted dose curve at least 0.9, where 1 is the maximum;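 note: hits increase reporter signal over DMSO so potencies reflect activators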). Particulars: HepG2 Attagene TRANS reporter, ERRg transactivation. The essentials: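 HepG2 cells transiently transfected with multiplexed GAL4-UAS reporter units and chimeric NR-Gal4 constructs were exposed to test chemicals for 24 h. Reporter mRNA was measured by RT-PCR, 6-FAM primer extension, HpaI digestion and capillary electrophoresis; gain-of-signal versus DMSO.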

Cellular tumor antigen p53 (Homo sapiens), sequence (P04637 whole entry, looked up): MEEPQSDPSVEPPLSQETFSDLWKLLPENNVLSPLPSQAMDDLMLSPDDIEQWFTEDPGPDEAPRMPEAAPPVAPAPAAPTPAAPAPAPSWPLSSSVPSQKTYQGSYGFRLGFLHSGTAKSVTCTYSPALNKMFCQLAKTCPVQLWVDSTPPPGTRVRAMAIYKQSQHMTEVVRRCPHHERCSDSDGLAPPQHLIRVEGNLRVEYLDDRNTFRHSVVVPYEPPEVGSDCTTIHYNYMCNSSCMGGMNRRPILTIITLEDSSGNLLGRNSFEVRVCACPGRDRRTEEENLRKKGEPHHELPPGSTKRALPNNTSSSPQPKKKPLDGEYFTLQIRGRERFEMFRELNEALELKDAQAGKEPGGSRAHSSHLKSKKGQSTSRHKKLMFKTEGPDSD
Hepatocyte nuclear factor 4-alpha (Homo sapiens), sequence (P41235 whole entry, looked up, the tested form may be a part): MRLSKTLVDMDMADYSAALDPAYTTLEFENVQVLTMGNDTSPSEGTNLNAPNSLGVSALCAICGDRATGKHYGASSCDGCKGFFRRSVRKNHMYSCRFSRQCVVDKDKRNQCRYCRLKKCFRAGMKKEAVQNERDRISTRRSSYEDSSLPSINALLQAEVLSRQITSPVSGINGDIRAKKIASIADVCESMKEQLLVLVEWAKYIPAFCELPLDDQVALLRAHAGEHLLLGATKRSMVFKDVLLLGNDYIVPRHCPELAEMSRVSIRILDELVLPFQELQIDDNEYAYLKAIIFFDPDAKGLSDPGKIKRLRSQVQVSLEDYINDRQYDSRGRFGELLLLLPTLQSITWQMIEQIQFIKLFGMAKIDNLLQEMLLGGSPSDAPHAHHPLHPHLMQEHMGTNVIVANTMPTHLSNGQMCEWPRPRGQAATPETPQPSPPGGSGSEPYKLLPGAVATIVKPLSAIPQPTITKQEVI
Nuclear receptor subfamily 4 group A member 2 (Homo sapiens), sequence (P43354 whole entry, looked up): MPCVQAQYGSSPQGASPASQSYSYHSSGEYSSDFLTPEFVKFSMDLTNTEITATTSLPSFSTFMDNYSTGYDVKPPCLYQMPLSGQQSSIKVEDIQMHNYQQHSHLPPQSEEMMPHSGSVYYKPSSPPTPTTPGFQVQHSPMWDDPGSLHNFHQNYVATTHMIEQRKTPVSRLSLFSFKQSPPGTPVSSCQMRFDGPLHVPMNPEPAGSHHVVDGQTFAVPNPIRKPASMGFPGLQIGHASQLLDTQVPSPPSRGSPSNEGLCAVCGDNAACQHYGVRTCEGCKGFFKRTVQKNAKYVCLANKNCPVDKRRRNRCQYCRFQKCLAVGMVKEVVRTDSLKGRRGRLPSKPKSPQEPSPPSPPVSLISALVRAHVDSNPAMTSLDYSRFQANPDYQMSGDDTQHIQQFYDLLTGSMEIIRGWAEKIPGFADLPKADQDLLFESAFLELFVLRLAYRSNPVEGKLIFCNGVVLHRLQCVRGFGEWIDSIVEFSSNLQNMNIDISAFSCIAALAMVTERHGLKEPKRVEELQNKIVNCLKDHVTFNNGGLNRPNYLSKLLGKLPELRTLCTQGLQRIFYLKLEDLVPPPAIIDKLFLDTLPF
Oxysterols receptor LXR-beta (Homo sapiens), sequence (P55055 whole entry, looked up, the tested form may be a part): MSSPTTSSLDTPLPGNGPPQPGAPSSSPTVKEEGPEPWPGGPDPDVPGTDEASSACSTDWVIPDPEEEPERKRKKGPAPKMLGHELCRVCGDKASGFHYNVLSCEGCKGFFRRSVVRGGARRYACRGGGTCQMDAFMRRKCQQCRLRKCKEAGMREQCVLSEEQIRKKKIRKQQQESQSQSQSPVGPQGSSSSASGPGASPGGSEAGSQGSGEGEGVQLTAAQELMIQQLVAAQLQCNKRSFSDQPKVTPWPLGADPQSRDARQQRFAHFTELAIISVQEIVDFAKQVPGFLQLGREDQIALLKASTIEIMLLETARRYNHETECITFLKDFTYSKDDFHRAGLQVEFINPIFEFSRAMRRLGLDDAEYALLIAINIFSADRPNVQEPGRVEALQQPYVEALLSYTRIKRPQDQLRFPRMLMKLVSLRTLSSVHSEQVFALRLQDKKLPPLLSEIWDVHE
Transcriptional activator Myb (Homo sapiens), sequence (P10242 whole entry, looked up): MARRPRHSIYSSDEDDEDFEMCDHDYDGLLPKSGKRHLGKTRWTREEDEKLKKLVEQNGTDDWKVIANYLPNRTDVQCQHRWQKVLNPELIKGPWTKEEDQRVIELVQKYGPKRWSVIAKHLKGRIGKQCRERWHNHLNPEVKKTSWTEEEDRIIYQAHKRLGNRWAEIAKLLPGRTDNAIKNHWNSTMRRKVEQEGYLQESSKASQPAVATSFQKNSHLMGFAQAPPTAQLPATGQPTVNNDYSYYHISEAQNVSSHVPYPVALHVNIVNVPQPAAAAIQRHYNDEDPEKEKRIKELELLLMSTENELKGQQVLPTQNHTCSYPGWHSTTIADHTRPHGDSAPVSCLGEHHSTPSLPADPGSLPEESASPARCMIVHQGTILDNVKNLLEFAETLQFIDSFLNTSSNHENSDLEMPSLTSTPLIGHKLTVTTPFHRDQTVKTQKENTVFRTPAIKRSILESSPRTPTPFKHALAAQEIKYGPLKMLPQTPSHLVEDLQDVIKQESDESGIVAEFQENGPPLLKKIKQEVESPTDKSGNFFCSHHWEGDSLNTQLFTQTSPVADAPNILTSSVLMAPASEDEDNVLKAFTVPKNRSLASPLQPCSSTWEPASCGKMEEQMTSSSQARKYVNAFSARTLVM
Myc proto-oncogene protein (Homo sapiens), sequence (P01106 whole entry, looked up): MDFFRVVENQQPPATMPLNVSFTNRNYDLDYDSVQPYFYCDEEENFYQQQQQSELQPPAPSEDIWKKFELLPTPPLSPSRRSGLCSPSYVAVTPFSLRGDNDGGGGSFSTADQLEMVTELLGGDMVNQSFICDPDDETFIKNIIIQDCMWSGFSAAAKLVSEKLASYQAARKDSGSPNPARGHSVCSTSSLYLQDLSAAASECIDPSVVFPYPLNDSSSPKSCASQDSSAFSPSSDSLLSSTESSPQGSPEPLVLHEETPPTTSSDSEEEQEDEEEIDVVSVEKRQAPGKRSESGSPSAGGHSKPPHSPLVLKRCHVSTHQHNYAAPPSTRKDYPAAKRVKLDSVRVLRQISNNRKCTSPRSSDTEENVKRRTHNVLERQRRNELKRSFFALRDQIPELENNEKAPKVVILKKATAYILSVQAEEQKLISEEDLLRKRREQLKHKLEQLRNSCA
Bile acid receptor (Homo sapiens), sequence (Q96RI1 whole entry, looked up, the tested form may be a part): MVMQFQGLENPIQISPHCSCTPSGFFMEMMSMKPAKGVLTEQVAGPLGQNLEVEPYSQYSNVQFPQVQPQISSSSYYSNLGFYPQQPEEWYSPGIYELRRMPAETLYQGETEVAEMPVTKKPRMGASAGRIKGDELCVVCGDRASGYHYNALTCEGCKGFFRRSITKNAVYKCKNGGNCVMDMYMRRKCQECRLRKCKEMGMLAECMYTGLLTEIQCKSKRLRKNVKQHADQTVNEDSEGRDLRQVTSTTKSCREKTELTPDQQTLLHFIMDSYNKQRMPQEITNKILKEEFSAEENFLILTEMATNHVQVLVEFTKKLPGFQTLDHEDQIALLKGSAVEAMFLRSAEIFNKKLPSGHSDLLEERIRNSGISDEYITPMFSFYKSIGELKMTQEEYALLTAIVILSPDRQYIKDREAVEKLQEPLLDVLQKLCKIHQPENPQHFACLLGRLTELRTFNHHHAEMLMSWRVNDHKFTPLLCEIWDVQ
Nuclear respiratory factor 1 (Homo sapiens), sequence (Q16656 whole entry, looked up): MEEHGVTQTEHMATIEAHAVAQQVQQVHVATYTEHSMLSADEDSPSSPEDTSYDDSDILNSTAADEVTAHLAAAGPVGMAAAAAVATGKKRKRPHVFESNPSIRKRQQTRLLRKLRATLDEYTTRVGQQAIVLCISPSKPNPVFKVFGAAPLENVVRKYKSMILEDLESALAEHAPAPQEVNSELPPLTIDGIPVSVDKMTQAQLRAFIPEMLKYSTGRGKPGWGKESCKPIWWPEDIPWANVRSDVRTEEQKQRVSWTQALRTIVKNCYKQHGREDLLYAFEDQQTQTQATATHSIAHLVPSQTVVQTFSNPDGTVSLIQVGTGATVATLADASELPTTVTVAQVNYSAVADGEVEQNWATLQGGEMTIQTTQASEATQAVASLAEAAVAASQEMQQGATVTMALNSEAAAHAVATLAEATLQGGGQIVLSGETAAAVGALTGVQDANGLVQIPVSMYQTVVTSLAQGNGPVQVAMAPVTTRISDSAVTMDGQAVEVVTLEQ
Oxysterols receptor LXR-alpha (Homo sapiens), sequence (Q13133 whole entry, looked up): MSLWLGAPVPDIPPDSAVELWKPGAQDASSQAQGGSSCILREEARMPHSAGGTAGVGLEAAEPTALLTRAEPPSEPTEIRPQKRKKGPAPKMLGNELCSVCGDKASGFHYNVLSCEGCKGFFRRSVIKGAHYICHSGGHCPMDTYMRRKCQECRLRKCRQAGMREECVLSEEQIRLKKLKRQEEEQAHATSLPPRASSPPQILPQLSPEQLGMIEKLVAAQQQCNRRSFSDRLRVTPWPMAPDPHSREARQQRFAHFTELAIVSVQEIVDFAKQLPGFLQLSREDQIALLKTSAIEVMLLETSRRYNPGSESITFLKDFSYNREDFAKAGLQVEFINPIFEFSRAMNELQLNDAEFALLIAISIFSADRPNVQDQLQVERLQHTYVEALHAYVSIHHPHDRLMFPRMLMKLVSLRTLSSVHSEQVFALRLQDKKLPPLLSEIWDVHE
Estrogen-related receptor gamma (Homo sapiens), sequence (P62508 whole entry, looked up, the tested form may be a part): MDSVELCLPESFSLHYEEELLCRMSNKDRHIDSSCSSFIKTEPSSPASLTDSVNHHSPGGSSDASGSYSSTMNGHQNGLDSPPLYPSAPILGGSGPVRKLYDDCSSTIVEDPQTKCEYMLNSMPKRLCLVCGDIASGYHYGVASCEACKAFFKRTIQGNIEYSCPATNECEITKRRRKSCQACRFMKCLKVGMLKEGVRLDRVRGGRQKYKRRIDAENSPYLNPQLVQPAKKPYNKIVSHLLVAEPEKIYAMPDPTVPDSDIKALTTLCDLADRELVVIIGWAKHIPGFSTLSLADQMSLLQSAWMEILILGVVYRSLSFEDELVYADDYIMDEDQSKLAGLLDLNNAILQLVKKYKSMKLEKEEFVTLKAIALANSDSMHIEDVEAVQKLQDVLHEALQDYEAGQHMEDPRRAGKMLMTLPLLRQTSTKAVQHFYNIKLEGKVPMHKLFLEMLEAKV

For `O=C1OCc2ccccc21`, the call in [1], in experiment [2], in [3], in experiment [4], in experiment [5] and in experiment [6] was inactive. The outcome in experiment [7], in experiment [8], in experiment [9] and in [10] was inactive.

Turning to `C=C1CC[C@H]2O[C@]2(C)CC[C@@H]2[C@@H]1CC2(C)C`, the compound was classed as inactive in experiment [1], in experiment [2], in [11], in experiment [12], in experiment [4] and in experiment [13]. The compound was classed as inactive in experiment [6], in experiment [7], in [8], in experiment [9], in [10] and in experiment [14].

With `CCC(C)(CCCC(C)C)OC(C)=O` (stereo not given), the result in [1], in [2], in experiment [11], in [3], in experiment [15] and in [5] was inactive. The compound was classed as inactive in [6], in experiment [10] and in [14].

For `CC(C)(O)CCc1ccccc1`, the compound was called inactive in experiment [1], in [2], in experiment [12], in experiment [3], in experiment [15] and in experiment [13]. In addition, the compound was called inactive in experiment [6], in experiment [7], in experiment [8], in [9], in [16] and in [14].

For `C=C/C(C)=C/C/C=C(\C)CCC=C(C)C`, the compound was called inactive in experiment [1], in experiment [2], in experiment [15], in [4], in [13] and in [6]. Moreover, the outcome in experiment [7], in experiment [8], in experiment [10] and in [14] was inactive. The concentration at half-maximal activity (AC50) (in general, the concentration giving half of the maximal activity seen) is 100 µM (active) in experiment [9] and 67.1 µM (active) in experiment [16].

On to `CC(=O)c1ccc2ccccc2c1`, for which the outcome in experiment [1], in [2], in experiment [13], in experiment [5], in experiment [6] and in [7] was inactive. For the same compound, the result in [8], in [10] and in [14] was inactive.

With `CCCCCC(=O)O[C@]1(C(C)=O)CC[C@H]2[C@@H]3CCC4=CC(=O)CC[C@]4(C)[C@H]3CC[C@@]21C`, the AC50 in [1] is 0.476 µM (active); in experiment [13], 8.77 µM (active); in experiment [6], 8.32 µM (active); in experiment [16], 12.6 µM (active). In addition, the compound was called inactive in experiment [2], in experiment [11], in [12], in [15], in experiment [4] and in experiment [5]. Besides, the compound was classed as inactive in experiment [7], in experiment [8], in experiment [9], in experiment [10] and in experiment [14].

In the case of `CCO[Si](CCC#N)(OCC)OCC`, the result in experiment [1], in experiment [2], in experiment [11], in experiment [12], in experiment [3] and in [15] was inactive. Also, the compound was classed as inactive in [4], in experiment [13], in experiment [5], in [6], in [7] and in experiment [8]. Also, the compound was called inactive in experiment [9], in [16] and in experiment [10].

With `Cc1cc(O)c(C)c(C)c1O`, the outcome in experiment [17], in experiment [15], in experiment [13], in [5], in experiment [6] and in [7] was inactive. Further, the compound was classed as inactive in experiment [8], in experiment [10] and in [14]. The AC50 in experiment [9] is 50.7 µM (active); in [16], 18.8 µM (active).
